The results in this text go back to PubChem BioAssay AID504465 (National Center for Advancing Translational Sciences (NCATS), 2011).

SMILES strings stand for the structures. Out of some 2,100 compounds screened, about 210 (10%) were called active. Another 53% or so got no clear call; they are omitted. Calls come from the whole dose curve; as a rule, active = well fitted inhibition curve with a large enough effect; inconclusive = small, poorly fitted or top-dose-only effect, or effect the other way; inactive = no such curve, though single readings can be large or run the other way. Some of the results follow. Entries that show only a call come without a potency.
Potency is the fitted concentration of half-maximal effect.

The nature of this experiment: IN Cell qHTS Assay for Inhibitors of the mTORC1 Signaling Pathway in MEF (Tsc2-/-, p53-/-) Cells: Sytravon. Note: nearly all actives have a fitted effect of over 60% in size. As to conditions: phospho-rpS6 immunofluorescence, 24 h; series mostly up to 38.3 µM. In a few lines: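 Tsc2-/-, p53-/- MEFs (empty-vector) treated with compound 24 h at 37 degree Celsius, then fixed and stained for phospho-rpS6 Ser235/236 (Alexa-488) plus Hoechst. Reported as % positive cells, thresholds set against 7.5 nM rapamycin and DMSO wells.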
In general terms: qHTS replaces the single test concentration by a dilution series.
Regarding `Cc1cc(C)c(Nc2ncnc3c2cnn3C)c(C)c1`, the Potency result was “inactive”.

Consider `CCOc1ccc(-n2c(-c3ccccc3)c(C)n3c4c(=O)n(C)c(=O)n(C)c4nc23)cc1`, for which the Potency entry is “inactive”.

With `CCOC(=O)c1ccccc1Nc1cc(C)nc2nc(-c3ccco3)nn12`, the Potency entry was “inactive”.

Take `CCCN(CCC)CCCNC(=O)c1cc2c(-c3ccc(Cl)cc3)nn(C)c2s1`: the Potency is 2.61 µM (active).

For `COc1ccc(-c2ccc3c(N)c(C(=O)Nc4ccc(C(F)(F)F)cc4)sc3n2)cc1OC`, the Potency was 0.233 µM (active).

For `CCCS(=O)(=O)c1ncc(Cl)c(C(=O)Nc2c(C(=O)Nc3ccccc3)oc3ccccc23)n1`, the Potency is 2.07 µM (active).

Consider `COc1ccc(OC)c(Nc2ncnc3c2cnn3-c2cccc(Cl)c2)c1`, for which the Potency result was “inactive”.

With `CCCN(CCC)CCCNC(=O)C1CCN(c2nc3ccc(CC)cc3s2)CC1`, the Potency is 6.56 µM (active).

For `COc1ccccc1CNC(=O)CCc1c(C)c2ccc(OC)c(C)c2oc1=O`, the Potency was 1.47 µM (active).

For `COc1ccc(NC(=O)CSc2nc(-c3ccco3)cc(C(F)(F)F)n2)cc1Cl`, the Potency entry is “inactive”.

In the case of `CC1=C(C(=O)Nc2ccccc2)C(c2cccnc2)n2nc(SCc3ccccc3F)nc2N1` (configuration not stated), the Potency entry was “inactive”.

Take `O=C(Cn1cc(SCc2ccc(F)cc2)c2ccccc21)N1CCCCCC1`: the Potency entry is “inactive”.

Turning to `Cc1ccc(Sc2c(C)nn(C(=O)COc3ccccc3)c2C)cc1`, the Potency is 6.56 µM (active).

As for `Cc1cc(C)c(NS(=O)(=O)c2ccc(-c3cnc(C4CC4)o3)cc2)c(C)c1`, the Potency is 11.7 µM (active).

For the compound `Cc1cc(Cl)ccc1NC(=O)C1CCCN1S(=O)(=O)c1ccc2c(c1)CCCC(=O)N2` (configuration not stated), the Potency entry is “inactive”.

`Cc1ccc(CCNC(=O)c2c3c(nc4ccccc24)C(=O)N(C2CCCCC2)C3)cc1`: the Potency result is “inactive”.

`COc1cc(Nc2nc(SCC(=O)c3ccc(Cl)c(Cl)c3)nc3ccccc23)cc(OC)c1`: the Potency entry is “inactive”.

Take `CC(=O)c1ccc(N2CCN(S(=O)(=O)c3ccc(-c4coc(C)n4)cc3)CC2)cc1`: the Potency entry is “inactive”.

On to `O=C(NCCCc1nc2ccccc2n1Cc1ccccc1F)c1ccco1`, for which the Potency result was “inactive”.

As for `COc1ccc(Nc2cc(C)nc3c(C)c(C)ccc23)cc1`, the Potency entry is “inactive”.

In the case of `CCCC(=O)C1=C(c2ccc(C)cc2)N(C(=O)CCC)n2cnnc2S1`, the Potency entry is “inactive”.

In the case of `COc1ccc(OC)c(NC(=O)CN2C(=O)COc3ccc(S(=O)(=O)NC4CCCC4)cc32)c1`, the Potency result is “inactive”.

Consider `COc1ccc(-c2ccc(CCC(=O)O)n2-c2ccccc2O)cc1`, for which the Potency entry was “inactive”.

Consider `Cc1cc(C)cc(NC(=O)C2CCCN2S(=O)(=O)c2ccc3nc(-c4ccccc4)[nH]c3c2)c1` (configuration not stated), for which the Potency result was “inactive”.

`CCOc1ccc(CNCc2c(C(=O)O)n(Cc3ccccc3C)c3cc(OC)ccc23)cc1OC`: the Potency entry was “inactive”.

Turning to `O=C1c2[nH]nc(-c3ccccc3O)c2C(c2ccc(Cl)cc2)N1Cc1ccco1` (configuration not stated), the Potency entry was “inactive”.

Consider `Cc1cc(C)cc(NC(=O)C(=O)NCC(c2ccc3c(c2)OCO3)N2CCN(C)CC2)c1` (configuration not stated), for which the Potency entry was “inactive”.

Take `Cc1nn(C)c2c1c(-c1ccccc1)cc(=O)n2Cc1ccccc1C#N`: the Potency entry was “inactive”.

As for `Cc1ccc(-n2ncc(C(=O)NCc3cccs3)c2C2CCN(C(=O)OC(C)(C)C)CC2)cc1C`, the Potency entry is “inactive”.

On to `Cc1ccccc1OCCn1c(=N)n(C(C)C)c2ccccc21`, for which the Potency was 9.27 µM (active).

Turning to `COc1ccccc1CNC(=O)C(=O)NCC(c1cccnc1)N1CCN(c2ccc(F)cc2)CC1` (configuration not stated), the Potency result was “inactive”.

With `O=C(CCCCn1c(=O)[nH]c2ccsc2c1=O)N1CCN(c2cccc(Cl)c2)CC1`, the Potency result is “inactive”.

On to `O=c1[nH]c(SCc2ccc(Br)cc2)nc2c1CCCC2`, for which the Potency entry is “inactive”.

Regarding `CC(C)(C)c1ccc(OCC(=O)NCC2(N3CCOCC3)CCCCC2)cc1`, the Potency result is “inactive”.

Turning to `C=CCc1cccc2cc(-c3nc4ccc(C)cc4[nH]3)c(=O)oc12`, the Potency result was “inactive”.

`COC(=O)c1sc2cccc(F)c2c1S(=O)(=O)N1CCN(c2cccc(OC)c2)CC1`: the Potency entry is “inactive”.

Turning to `CCc1ccc(NC(=O)C2CCC(CNS(=O)(=O)c3ccc4c(c3)CC(C)N4C(C)=O)CC2)cc1` (configuration not stated), the Potency entry is “inactive”.

Take `CCN(CCCNC(=O)c1cc2c(=O)[nH]c3ccccc3c2s1)c1ccccc1`: the Potency entry was “inactive”.

Turning to `CCc1ccccc1-n1c(SCC(=O)Nc2ccc(C)cc2)nc2n[nH]c(C)c2c1=N`, the Potency entry was “inactive”.

With `CC(NC(=O)c1c2c(nc3ccccc13)C(=O)N(C1CCCCC1)C2)c1ccccc1` (configuration not stated), the Potency entry was “inactive”.

With `CCOC(=O)c1c(NC(=O)c2ccc(S(=O)(=O)N3CCC(C)CC3)cc2)sc2c1CCN(CC)C2`, the Potency result is “inactive”.

Consider `CCc1c(C)nc2nncn2c1NCc1ccc(Cl)cc1`, for which the Potency entry was “inactive”.

As to `COC(=O)c1ccc([C@H]2Nc3ccc(S(=O)(=O)Nc4ccc(F)cc4)cc3[C@H]3C=CC[C@H]32)cc1`, the Potency entry is “inactive”.

Take `Cc1ccc(CNS(=O)(=O)c2cc(C(=O)Nc3cccc(C(F)(F)F)c3)ccc2F)cc1`: the Potency entry is “inactive”.

Consider `Cc1ccc(S(=O)(=O)Cc2ccc(C(=O)N3CCN(c4cccc(C)c4C)CC3)o2)cc1`, for which the Potency result is “inactive”.

For `CCCN(CCC)CCCNC(=O)c1cc2c(-c3ccc(OC)c(OC)c3)nn(C)c2s1`, the Potency is 16.5 µM (active).

Turning to `CCOc1ccc(N2C(=O)c3[nH]nc(-c4ccc(OC)cc4)c3C2c2cccs2)cc1` (configuration not stated), the Potency entry was “inactive”.

`CCOC(=O)c1c(NC(=O)c2ccc(S(=O)(=O)N3CCCC(C)C3)cc2)sc2c1CCN(C(C)C)C2` (configuration not stated): the Potency result is “inactive”.

Regarding `COc1cccc(-n2c(SCC(=O)Nc3c(C)cc(C)cc3C)nc3c([nH]c4ccccc43)c2=O)c1`, the Potency entry is “inactive”.

For `COc1cccc(CNC(=O)C2Cc3cc(S(=O)(=O)N4CCCCCC4)ccc3N2C(C)=O)c1` (configuration not stated), the Potency entry was “inactive”.

For the compound `O=C(Nc1cc(Cl)ccc1Cl)c1cc(S(=O)(=O)NCCc2ccccc2)ccc1F`, the Potency result was “inactive”.

As for `Cc1cccc(-c2noc(CNC(=O)c3ccc(C)cc3C)n2)c1`, the Potency result is “inactive”.

Regarding `Cc1nnc(NC(=O)c2nc(S(=O)(=O)Cc3ccccc3)ncc2Cl)s1`, the Potency is 16.5 µM (active).

As to `COCCn1c(=N)c(C(=O)NCc2ccco2)cc2c(=O)n3cc(C)ccc3nc21`, the Potency was 13.1 µM (active).

Take `CCCC(=O)Nc1nnc(SCc2cc(=O)c3ccc(C)cc3[nH]2)s1`: the Potency is 3.69 µM (active).

Regarding `FC(F)(F)c1ccc(C2=Nc3ccccc3NC(c3cccs3)=N2)cc1`, the Potency entry is “inactive”.

Turning to `CCCN1C(=O)c2[nH]nc(-c3ccccc3O)c2C1c1ccc(OCc2ccccc2)c(OC)c1` (configuration not stated), the Potency entry was “inactive”.

As to `CCn1c(CN2CCOCC2)nc2cc(NC(=O)c3ccccc3[N+](=O)[O-])ccc21`, the Potency result is “inactive”.

As to `Cc1ccc(S(=O)(=O)Nc2cccc(-c3ccc(N4CCC(C)CC4)nn3)c2)s1`, the Potency entry was “inactive”.

Turning to `CCS(=O)(=O)c1ncc(Cl)c(C(=O)Nc2ccc(S(=O)(=O)N(C)c3ccccc3)cc2)n1`, the Potency was 0.927 µM (active).

As to `Cc1ccccc1NC(=O)CSc1nc2ccc(NC(=O)c3ccccc3)cc2s1`, the Potency entry is “inactive”.

Regarding `COc1ccc(C)cc1NC(=O)c1oc2ccc(S(=O)(=O)N3CCC4(CC3)OCCO4)cc2c1C`, the Potency entry is “inactive”.

As to `Cc1cc(C)c2c(CC(=O)N(Cc3ccc(N(C)C)cc3)Cc3ccco3)coc2c1`, the Potency was 6.56 µM (active).

For `CC1CCCN(CCCNC(=O)c2cc(Sc3ccc(F)cc3)nc3ccccc23)C1` (configuration not stated), the Potency result is “inactive”.

Take `Cc1ccc(CN2C(=O)C(=O)c3cc(Br)cc(C)c32)cc1`: the Potency is 5.85 µM (active).

Take `O=C(CSCc1ccc(F)cc1)N1CCc2c([nH]c3ccccc23)C1c1ccc(Cl)cc1` (configuration not stated): the Potency result was “inactive”.

As to `COC(=O)c1sccc1S(=O)(=O)N(CC(=O)Nc1ccc(C)cc1)c1ccccc1`, the Potency result was “inactive”.

Turning to `O=C(Nc1ccc(C(F)(F)F)cc1)c1cc(S(=O)(=O)NC2CCCCC2)ccc1F`, the Potency entry was “inactive”.

`COc1cccc(NC(=O)C2CCC(CNS(=O)(=O)c3csc(C(N)=O)c3)CC2)c1` (configuration not stated): the Potency result was “inactive”.

Turning to `COc1cc2nc(Nc3ccc(C)c(C)c3)nc(N)c2cc1OC`, the Potency was 4.14 µM (active).

In the case of `CC(C)CC(=O)Nc1cc(-c2ccccc2F)nn1-c1ccccc1`, the Potency result is “inactive”.

With `CCOc1ccc(-n2nc3ccc(NC(=O)c4ccc(-c5cccc(Cl)c5)o4)cc3n2)cc1`, the Potency is 13.1 µM (active).

For the compound `Cc1ccc(C(=O)c2cn(CC(=O)NCc3ccccc3Cl)c3nc(C)ccc3c2=O)cc1`, the Potency entry is “inactive”.

As to `Cc1cc(C)c2c(=O)cc(CSCC(=O)Nc3nnc(C)s3)[nH]c2c1`, the Potency result is “inactive”.

For the compound `O=S(=O)(NCC(c1ccco1)S(=O)(=O)c1ccccc1)c1cc(F)ccc1F` (configuration not stated), the Potency result was “inactive”.

On to `COc1ccccc1C(=O)Nc1cccc(OCc2cc(=O)n3ccccc3n2)c1`, for which the Potency result is “inactive”.

For the compound `COc1cc(C(=O)N2CCc3c([nH]c4ccccc34)C2c2ccc(C)cc2)cc(OC)c1OC` (configuration not stated), the Potency result was “inactive”.

As to `CCS(=O)(=O)c1ncc(Cl)c(C(=O)NCc2ccc(OC)cc2)n1`, the Potency is 3.29 µM (active).

With `O=C(Nc1cccc(C(=O)N2CCN(c3ccc(Cl)cc3)CC2)c1)c1nsc2ccccc12`, the Potency result was “inactive”.

As to `Oc1cccc(Nc2nc(-c3ccccc3)nc3ccccc23)c1`, the Potency entry is “inactive”.

For `COc1cc(C(=O)Nc2cc(C)c(O)c(-c3nc4ccccc4s3)c2)cc(OC)c1OC`, the Potency entry was “inactive”.

`O=C(Nc1nnc(SCc2cc(=O)c3ccccc3[nH]2)s1)c1ccccc1`: the Potency entry is “inactive”.

On to `CC(C)c1ccc(NC(=O)c2ccc3c(c2)CCCN3S(C)(=O)=O)cc1`, for which the Potency result is “inactive”.

Take `Cc1ccc(Cl)cc1NC(=O)CCn1cnc2ccccc2c1=O`: the Potency result is “inactive”.

With `Cc1cc(C)c2c(NC(=O)c3ccccc3Cl)c(C(=O)Nc3ccc(C)c(C)c3)sc2n1`, the Potency is 1.65 µM (active).

Regarding `Cc1cccc(OCC(=O)Nc2ccccc2OCc2cc(=O)n3ccccc3n2)c1`, the Potency entry was “inactive”.

With `COc1ccc(C)cc1Nc1c2c(nc3ccccc13)CCC2`, the Potency was 7.36 µM (active).

As for `CC(Sc1nc2c([nH]c3ccccc32)c(=O)n1-c1ccccc1)c1ccccc1` (configuration not stated), the Potency entry is “inactive”.

On to `O=C(Nc1ccc(Cl)c(C(F)(F)F)c1)c1ccc2c(c1)CCN2S(=O)(=O)c1ccccc1`, for which the Potency result was “inactive”.

With `COc1cccc(-c2noc(CCCC(=O)NCc3ccco3)n2)c1`, the Potency result is “inactive”.

In the case of `O=C(Nc1nnc(-c2cc(Cl)ccc2Cl)o1)c1ccc2c(c1)OCCO2`, the Potency entry was “inactive”.

For `O=C1CSC2(C(=O)N(Cc3cccc(C(F)(F)F)c3)c3ccccc32)N1c1ccc(F)c(F)c1` (configuration not stated), the Potency result is “inactive”.
